From PubChem
FLuc counter: counter-screen for miR-21 project: firefly luciferase inhibitors or activators; Potency, µM (doses to about 57.5 µM), most hits filed as inhibitors; 360,000 compounds, 6.9% hits; P08659; AID 588342; purified FLuc, Km substrates, luminescence inhibition; note: nearly all actives have a fitted effect of over 55% in size
Target sequence (P08659 whole entry, looked up): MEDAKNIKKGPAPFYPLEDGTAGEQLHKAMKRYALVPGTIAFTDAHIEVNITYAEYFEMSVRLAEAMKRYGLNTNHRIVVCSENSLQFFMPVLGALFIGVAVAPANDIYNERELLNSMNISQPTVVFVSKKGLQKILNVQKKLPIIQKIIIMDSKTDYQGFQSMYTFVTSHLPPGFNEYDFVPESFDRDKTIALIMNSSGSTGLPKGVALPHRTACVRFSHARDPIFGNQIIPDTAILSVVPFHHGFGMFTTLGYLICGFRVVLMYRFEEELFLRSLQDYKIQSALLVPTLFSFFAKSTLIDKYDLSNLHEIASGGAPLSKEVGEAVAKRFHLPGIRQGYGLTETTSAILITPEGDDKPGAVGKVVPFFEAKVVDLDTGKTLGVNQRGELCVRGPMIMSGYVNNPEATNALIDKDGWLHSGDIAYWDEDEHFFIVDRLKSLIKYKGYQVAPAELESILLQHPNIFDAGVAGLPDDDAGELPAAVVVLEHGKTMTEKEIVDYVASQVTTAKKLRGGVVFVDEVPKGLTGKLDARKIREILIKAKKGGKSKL
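Purified P. pyralis luciferase (10nM final) with 10uM D-luciferin and 10uM ATP (Km levels) in 50mM Tris acetate pH 7.5, 10mM Mg acetate, 0.01% Tween-20, 0.05% BSA; qHTS 6-point titration, ~60 µM downward; luminescence read.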
ELG1 genotoxic: genotoxicity induction in ELG1-luciferase HEK293T cells. 330,000 compounds, 1.3% hits. Potency, µM (highest dose often 46 µM), hits mostly activators. HEK293T ELG1-luciferase reporter, luminescence, 16 h; note: nearly all actives have a fitted effect of over 60% in size
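16 hr compound incubation (37 °C, 5% CO2) of HEK293T cells carrying luciferase-tagged ELG1; luciferase then measured by ONE-Glo luminescence after 30 min at RT.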
NPC1 prom act: NPC1 promoter activation | Potency, µM (titrated, usually from 9.22 µM), most hits filed as activators | Huh7 NPC1 promoter luciferase reporter, 24 h | 320,000 compounds, 2.4% hits; note: nearly all actives have a fitted effect of over 60% in size
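Stable NPC1-promoter luciferase Huh7 line; cpd (DMSO) 24 h, 37 °C, 5% CO2; Amplite luciferase reagent 10 min RT; luminescence readout. qHTS format.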
SMN2 splice enh: enhancers of SMN2 splice variant expression; HEK293 SMN2-luciferase splicing reporter, luminescence, 30-36 h; 210,000 compounds, 2.8% hits; Potency, µM (series often up to 46.1 µM), usual class: activators; note: nearly all actives have a fitted effect of over 55% in size
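HEK293 cells carry an SMN2 […]–luciferase reporter in which exon 7 inclusion puts luciferase in frame. Cells were plated 10-12 h before compound addition, then incubated 30-36 h at 37C. ONE-Glo luminescence was read; sodium butyrate at 4.5 mM final served as control.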
p53 reactivation: re-activators of mutant p53; H1299 p53-A138V BP100-luciferase reporter, luminescence, 24 h; Potency, µM (top dose mostly 92.2 µM), most hits filed as activators; 320,000 compounds, 0.063% hits; note: nearly all actives have a fitted effect of over 45% in size
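H1299 (p53-null), stable ts p53-A138V + BP100-Luc; 1000 cells/well, Opti-MEM/10% FBS; cpd 4 pt, 1:5; 24 h, 37 deg C, 5% CO2; detection reagent 10 min RT; luminescence.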
Rab9 prom act: activators of Rab9 promoter; 320,000 compounds, 2.8% hits; Potency, µM (titrated, usually from 9.22 µM), most hits filed as activators; Huh7 Rab9 promoter-luciferase reporter, luminescence, 24 h; note: nearly all actives have a fitted effect of over 60% in size
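Cells were plated at 1500 per well in reduced-serum medium with 10% FBS and left 2 h. Compound in DMSO was then added for 24 h at 37 °C. Reporter signal was read by luminescence after 10 min with luciferase detection reagent.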
Of the large screens only hits and unclear results are named; the others gave an inactive call. This is a sample that favours compounds with a hit; in the whole collection about 7.4% have one here. Calls come from the whole dose curve; as a rule, active = well fitted curve in the direction sought with a large enough effect; inconclusive = small, poorly fitted or top-dose-only effect, or another doubt; inactive = no such curve, though single readings can be large; an effect the other way counts as inactive or inconclusive.

Cc1ccccc1OCc1nc(-c2ccc(NC(=O)c3ccco3)cc2)no1	FLuc counter 11µM, ELG1 genotoxic inconclusive, NPC1 prom act inconclusive, SMN2 splice enh 7.1µM, p53 reactivation inconclusive, Rab9 prom act inconclusive
O=C(O)CSc1ncccn1	none
COC(=O)c1ccc(-n2cc(-c3ccc(OC)cc3)[nH]c2=S)cc1	FLuc counter inconclusive
S=C(NCCc1ccccc1)N1CCN(C2CCCCC2)CC1	none
Cc1cc(/C=N/NC(=O)C(O)(c2ccccc2)c2ccccc2)c(C)n1-c1cccc(C(=O)O)c1	none (no result: SMN2 splice enh)
COc1cc(C(=O)Nc2ccc3c(c2)ncn3C)cc(OC)c1OC	FLuc counter inconclusive, ELG1 genotoxic inconclusive (no result: SMN2 splice enh)
Cc1ccc(S(=O)(=O)N/N=C/c2c(F)cccc2Cl)cc1	none
Cc1cccc(NC(=O)C2CCC(CNS(=O)(=O)c3ccc(Br)s3)CC2)c1 (centres undefined)	none (no result: ELG1 genotoxic, NPC1 prom act, p53 reactivation, Rab9 prom act)
Nc1cccc(-c2cn3cc(C(F)(F)F)cc(Cl)c3n2)c1	FLuc counter 1.9µM, ELG1 genotoxic inconclusive, NPC1 prom act 1µM, SMN2 splice enh 7.94µM, p53 reactivation inconclusive, Rab9 prom act 1.58µM
Cc1ccc(CNc2ccc3c(c2)ncn3C(C)C)cc1	FLuc counter 6µM, ELG1 genotoxic 9.2µM, NPC1 prom act 2.2µM, Rab9 prom act 2.8µM (no result: SMN2 splice enh)
C=CCNC(=O)/C=C/c1c(F)cccc1Cl	FLuc counter inconclusive, Rab9 prom act inconclusive
OCC1CCCN(C(=S)NCCc2ccccc2)C1 (centres undefined)	FLuc counter 17µM, ELG1 genotoxic inconclusive, NPC1 prom act 3.2µM, SMN2 splice enh inconclusive, Rab9 prom act inconclusive
O=C(Nc1nc2ccc(F)cc2s1)c1ccc(N2CCCC2=O)cc1	ELG1 genotoxic 0.461µM, NPC1 prom act 0.398µM, Rab9 prom act 0.316µM (no result: SMN2 splice enh)
Cc1ccc(NC(=O)CSc2nc3nccnc3c(=O)n2CCc2c[nH]c3ccccc23)c(C)c1	none (no result: ELG1 genotoxic, NPC1 prom act, SMN2 splice enh, p53 reactivation, Rab9 prom act)
COc1cccc(-c2noc(-c3ccoc3C)n2)c1	FLuc counter 6.7µM, ELG1 genotoxic inconclusive, NPC1 prom act inconclusive, p53 reactivation inconclusive, Rab9 prom act 2.5µM (no result: SMN2 splice enh)
O=C(Nc1cccc(O)c1)c1noc2c1CCCCC2	FLuc counter 0.953µM, ELG1 genotoxic inconclusive, NPC1 prom act inconclusive, p53 reactivation inconclusive, Rab9 prom act inconclusive
COc1cccc(C(=O)Nc2cccc3cccnc23)c1OC	FLuc counter 24µM (no result: SMN2 splice enh)
Cc1nc(-c2coc3cc(C)c(N=O)c(O)c3/c2=N\N)cs1	FLuc counter inconclusive
COC(=O)c1cc2c(s1)c1cnn(Cc3ccccc3F)c(=O)c1n2C	none (no result: ELG1 genotoxic, SMN2 splice enh, p53 reactivation)
COc1cc(OC)c(NC(=O)CCCn2nc(C)c3sc4ccccc4c3c2=O)cc1Cl	FLuc counter 13µM (no result: ELG1 genotoxic, NPC1 prom act, SMN2 splice enh, p53 reactivation, Rab9 prom act)
CCN(C(=O)COC(=O)C1CC1C)c1c(N)n(Cc2ccccc2)c(=O)[nH]c1=O (centres undefined)	none (no result: SMN2 splice enh)
O=C(Nc1nc2c(s1)CCCC2)c1cccs1	FLuc counter 1.1µM, ELG1 genotoxic inconclusive, NPC1 prom act 2.8µM, SMN2 splice enh 3.2µM, p53 reactivation inconclusive, Rab9 prom act 0.71µM
CC(=O)Nc1ccc(-c2nc3c(C)cccc3[nH]2)cc1	FLuc counter 2.4µM, ELG1 genotoxic 2.9µM, NPC1 prom act 2.5µM, SMN2 splice enh 3.5µM, p53 reactivation inconclusive, Rab9 prom act 1.6µM
COc1cc(OC)c(C(=O)Nc2ccc(C(=O)c3ccccc3)cc2)cc1OC	FLuc counter inconclusive (no result: SMN2 splice enh)
O=C(c1ccccc1)c1nc[nH]c1C(=O)Nc1ccccn1	ELG1 genotoxic inconclusive
COc1cccc2sc3ccc(C#CC4(O)CCCCC4)cc3c(=O)c12	FLuc counter 2.13µM, ELG1 genotoxic inconclusive, NPC1 prom act 1.58µM, p53 reactivation inconclusive, Rab9 prom act 2.82µM (no result: SMN2 splice enh)
O=C(NCCN1CCOCC1)c1cc(-c2ccc(F)cc2)on1	none
COc1ccc(C(=O)Nc2cc(C(F)(F)F)ccc2-n2cncn2)cc1	none
COCCCNC(=O)Cn1nnc(-c2ccc(NC(=O)c3ccccc3F)cc2)n1	FLuc counter 13µM, SMN2 splice enh inconclusive
CCOC(=O)c1ccc(NC(=O)CC(=O)Nc2ccc3nc4n(c(=O)c3c2)CCCCC4)cc1	none (no result: ELG1 genotoxic, NPC1 prom act, p53 reactivation, Rab9 prom act)
O=C(c1ccc(-c2nnc(-c3ccccc3)o2)cc1)N1CCCCCC1	FLuc counter 4.8µM, ELG1 genotoxic inconclusive, NPC1 prom act 1.4µM, p53 reactivation inconclusive, Rab9 prom act 0.56µM (no result: SMN2 splice enh)
CCc1ccc(Nc2nnc(SCC(=O)c3c(N)n(C4CC4)c(=O)[nH]c3=O)s2)cc1	FLuc counter 0.6µM, p53 reactivation inconclusive (no result: SMN2 splice enh)
